From PubChem BioAssay (Tox21)
Results filed as inconclusive are left out. Calls of active or inactive are those of the source. Unless noted, the call rests on the fitted dose curve; in most records, active means well fitted curve in the direction sought with a large enough effect in the repeat runs; inconclusive means weak or mixed curves; inactive means no such curve, though single readings can be large; an effect the other way counts as inactive or inconclusive.

Assays:
[1] = qHTS assay to identify small molecule antagonists of the glucocorticoid receptor (GR) signaling pathway - cell viability counter screen (AID 720693); further: nearly all actives have a fitted effect of over 55% in size
[2] = qHTS assay for identifying genotoxic compounds that show differential cytotoxicity against isogenic chicken DT40 cell lines with known DNA damage response pathways - wild type cell line (AID 743012); further: nearly all actives have a fitted effect of over 60% in size; further: potency means the concentration at half of the fitted maximal effect
Outline: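 300 wt DT40 cells/well; cpd (DMSO) pintool-transferred after ~0.5 h at 37 C/5% CO2; 40 h incubation; CellTiter-Glo added, 30 min RT; luminescence read.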

[3] = qHTS assay for identifying genotoxic compounds that show differential cytotoxicity against isogenic chicken DT40 cell lines with known DNA damage response pathways - Rev3 mutant cell line (AID 743014); further: nearly all actives have a fitted effect of over 55% in size; further: potency means the concentration at half of the fitted maximal effect
[4] = qHTS assay for identifying genotoxic compounds that show differential cytotoxicity against isogenic chicken DT40 cell lines with known DNA damage response pathways - Rad54/Ku70 mutant cell line (AID 743015); further: nearly all actives have a fitted effect of over 60% in size; further: potency means the concentration at half of the fitted maximal effect
[5] = qHTS assay to identify small molecule antagonists of the androgen receptor (AR) signaling pathway - cell viability counter screen (AID 743033; further: nearly all actives have a fitted effect of over 45% in size; further: potency means the concentration at half of the fitted maximal effect)
[6] = biological target: Androgen receptor (Homo sapiens) (UniProt P10275); assay: qHTS assay to identify small molecule agonists of the androgen receptor (AR) signaling pathway using the MDA cell line (AID 743040; further: nearly all actives have a fitted effect of over 20% in size; further: potency means the concentration at half of the fitted maximal effect)
Chain of Androgen receptor (Homo sapiens) (P10275 whole entry, looked up): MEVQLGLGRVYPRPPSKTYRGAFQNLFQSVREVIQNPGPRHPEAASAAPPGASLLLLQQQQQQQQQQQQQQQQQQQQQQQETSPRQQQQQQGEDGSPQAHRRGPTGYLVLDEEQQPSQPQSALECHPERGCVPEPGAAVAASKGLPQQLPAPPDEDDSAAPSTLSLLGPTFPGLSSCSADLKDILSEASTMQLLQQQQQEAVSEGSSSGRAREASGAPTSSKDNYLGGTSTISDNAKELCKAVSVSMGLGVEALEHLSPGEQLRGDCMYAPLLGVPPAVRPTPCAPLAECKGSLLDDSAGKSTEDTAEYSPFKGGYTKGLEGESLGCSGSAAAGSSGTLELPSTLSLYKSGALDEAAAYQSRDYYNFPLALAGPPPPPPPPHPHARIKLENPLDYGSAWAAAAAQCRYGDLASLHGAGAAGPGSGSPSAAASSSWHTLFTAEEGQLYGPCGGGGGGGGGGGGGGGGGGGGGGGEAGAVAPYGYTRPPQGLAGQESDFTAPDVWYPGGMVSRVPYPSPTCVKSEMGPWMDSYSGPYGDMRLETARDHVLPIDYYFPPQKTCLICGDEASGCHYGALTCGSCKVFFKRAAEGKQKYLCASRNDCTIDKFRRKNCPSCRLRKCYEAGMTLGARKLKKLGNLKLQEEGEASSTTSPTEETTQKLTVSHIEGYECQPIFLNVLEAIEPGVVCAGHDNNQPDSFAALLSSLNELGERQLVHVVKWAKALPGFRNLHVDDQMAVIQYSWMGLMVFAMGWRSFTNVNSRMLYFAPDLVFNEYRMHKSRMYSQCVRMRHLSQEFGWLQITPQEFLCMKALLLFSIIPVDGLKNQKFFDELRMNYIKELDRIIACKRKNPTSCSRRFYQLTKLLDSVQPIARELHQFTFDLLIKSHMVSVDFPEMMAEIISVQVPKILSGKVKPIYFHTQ
Outline: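 Luciferase agonist assay: 16 h compound exposure at 37C without CO2 in MDA-kb2 AR-luc cells, whose MMTV promoter responds to both AR and GR. Luminescence measured after 30 min room-temperature incubation with ONE-Glo.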

[7] = qHTS assay to identify small molecule antagonists of the androgen receptor (AR) signaling pathway using the MDA cell line - cell viability counter screen (AID 743041; further: nearly all actives have a fitted effect of over 45% in size)
Outline: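 Viability read by CellTiter-Fluor fluorescence in the same wells as the antagonist screen, added after 15.5 h of a 16 h, 37C exposure. Human breast carcinoma MDA-kb2 AR-luc cells, compounds co-dosed with agonist R1881.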

[8] = biological target: Androgen receptor (Homo sapiens) (UniProt P10275); assay: qHTS assay to identify small molecule antagonists of the androgen receptor (AR) signaling pathway using the MDA cell line (AID 743042; further: nearly all actives have a fitted effect of over 55% in size; further: potency means the concentration at half of the fitted maximal effect)
Outline: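 Antagonist mode: compounds plus R1881 agonist added to MDA-kb2 AR-luc cells, incubated 16 h at 37C. Luciferase reporter luminescence quantified, with multiplexed CellTiter-Fluor readout for cell viability.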

[9] = biological target: Androgen receptor (Homo sapiens) (UniProt P10275); assay: qHTS assay to identify small molecule antagonists of the androgen receptor (AR) signaling pathway (AID 743035; active means well fitted inhibition curve with a large enough effect in the signal ratio in the repeat runs, not every such curve was filed as active; the % refers to the signal ratio; further: potency means the concentration at half of the fitted maximal effect)
Outline: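 In this cell-based reporter screen, compounds were tested in concentration series against R1881-activated HEK293 cells expressing beta-lactamase under UAS control; after 16 h at 37C, FRET substrate was added and fluorescence read 2 h later.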

[10] = biological target: Androgen receptor (Homo sapiens) (UniProt P10275); assay: qHTS assay to identify small molecule agonists of the androgen receptor (AR) signaling pathway (AID 743036; active means well fitted activation curve with a large enough effect in the signal ratio in the repeat runs, with a control signal flat, not every such curve was filed as active; the % refers to the signal ratio; further: potency means the concentration at half of the fitted maximal effect)
Outline: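 Cell-based FRET reporter assay: HEK293 line with a UAS-beta-lactamase construct, compounds added in DMSO, 16 h exposure at 37C, then 2 h substrate step at room temperature and fluorescence intensity read.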
On the % scale 0 is the no-effect control and ±100 the full control effect.

CC(=O)[C@H]1CC[C@H]2[C@@H]3C=CC4=CC(=O)CC[C@@]4(C)[C@@H]3CC[C@]12C
active: Potency [2] 4.03 µM | Potency [3] 3.59 µM | Potency [4] 4.52 µM | Potency [6] 9.02 µM
inactive: Potency [1] | Potency [5] | Potency [7] | Potency [8]

CC1CC(O)CC(C)(C)C1 (centres undefined)
inactive: Potency [1] | Potency [2] | Potency [3] | Potency [4] | Potency [5] | Potency [7]

CCCOC(=O)c1ccc(C(=O)OCCC)nc1
inactive: Potency [1] | Potency [2] | Potency [3] | Potency [4] | Potency [5] | Potency [6] | Potency [7] | Potency [8]

Cc1c(C(=O)NN2CCCCC2)nn(-c2ccc(Cl)cc2Cl)c1-c1ccc(Cl)cc1
inactive: Potency [1] | Potency [5] | Potency [6]
active: Potency [2] 11.9 µM | Potency [3] 11.9 µM | Potency [4] 11.9 µM | Potency [9] 19 µM

C=CCCCCCCCCCCCCCCCC
inactive: viability change, negative = cytotoxic [1] -0.145% [at 7.04 µM] | activity change, negative = cytotoxicity [2] -12.1% [at 8.52 µM] | activity, negative = cytotoxicity [3] 2.07% [at 8.53 µM] | activity change, negative = cytotoxicity [4] -0.283% [at 8.55 µM] | activity change, negative = cytotoxicity [5] 0.86% [at 7.04 µM] | viability change, negative = cytotoxic [7] -4.7% [at 8.47 µM]

O=C(O)c1cccnc1C(=O)O
inactive: Potency [1] | Potency [2] | Potency [3] | Potency [4] | Potency [5] | Potency [7]

O=C(NCCCN1CCOCC1)c1ccc(Cl)cc1
inactive: Potency [1] | Potency [2] | Potency [3] | Potency [4] | Potency [5] | Potency [7]

CN1CCCN=C1/C=C/c1cccs1
inactive: Potency [1] | Potency [2] | Potency [3] | Potency [4] | Potency [5] | Potency [7]

O=C(O)c1snc(Cl)c1Cl
inactive: Potency [1] | Potency [5] | Potency [7]
active: Potency [2] 61.1 µM | Potency [3] 61.1 µM | Potency [4] 61.1 µM

Oc1ccc(Nc2ccccc2)cc1
inactive: Potency [1] | Potency [5] | Potency [10] | Potency [6] | Potency [7]
active: Potency [2] 5.45 µM | Potency [3] 6.11 µM | Potency [4] 6.86 µM

O=C(N/N=C/c1ccc([N+](=O)[O-])o1)c1ccc(O)cc1
inactive: Potency [1] | Potency [5] | Potency [6]
active: Potency [2] 4.52 µM | Potency [3] 4.03 µM | Potency [4] 4.52 µM | Potency [8] 4.52 µM

CCCCCCCC/C=C\CCCCCCCC(=O)OC
inactive: Potency [1] | Potency [2] | Potency [3] | Potency [4] | Potency [5] | Potency [7]

Fc1ccccc1[C@@H](F)COC1CCC(Nc2ncnc3[nH]ncc23)CC1 (some centres undefined)
active: Potency [2] 15.4 µM | Potency [3] 17.2 µM | Potency [4] 12.2 µM | Potency [5] 49 µM | Potency [8] 19.3 µM
inactive: Potency [1] | Potency [6]

C[N+](C)(C)CCOC(N)=O
inactive: Potency [1] | Potency [2] | Potency [3] | Potency [4] | Potency [5] | Potency [10] | Potency [6] | Potency [7] | Potency [8]

CCOC(=O)CC(=O)C(=O)OCC
inactive: Potency [1] | Potency [2] | Potency [3] | Potency [4] | Potency [5] | Potency [9] | Potency [10] | Potency [6] | Potency [8]

CC1=CC(=O)CC(C)(C)C1(O)/C=C/C(C)=C\C(=O)O (centres undefined)
inactive: Potency [1] | Potency [2] | Potency [3] | Potency [4] | Potency [5] | Potency [7]

CC(C)(C)C(=O)O
inactive: Potency [1] | Potency [2] | Potency [3] | Potency [4] | Potency [5] | Potency [7]

CC(=O)Oc1ccc2c(c1)CC[C@@H]1[C@@H]2CC[C@]2(C)[C@@H](O)CC[C@@H]12
active: Potency [2] 29.8 µM | Potency [3] 26.6 µM | Potency [4] 23.7 µM
inactive: Potency [1] | Potency [5] | Potency [7]

CC1(C)C2=CCCC(C)(C)[C@]23CC[C@H]1C3
active: Potency [2] 54.5 µM | Potency [3] 43.3 µM | Potency [4] 30.6 µM
inactive: Potency [1] | Potency [9] | Potency [10] | Potency [6] | Potency [8]

Brc1cc(-c2ccc(Br)c(Br)c2Br)cc(Br)c1Br
inactive: Potency [1] | Potency [2] | Potency [3] | Potency [4] | Potency [5] | Potency [7]

CCCCC1C(=O)N(c2ccccc2)N(c2ccc(O)cc2)C1=O (centres undefined)
inactive: Potency [1] | Potency [6]
active: Potency [2] 3.2 µM | Potency [3] 5.69 µM | Potency [4] 5.07 µM | Potency [8] 12.7 µM

CC(C)CCCCCOC(=O)CCCCC(=O)OCCCCCC(C)C
active: Potency [2] 61.1 µM | Potency [3] 61.1 µM | Potency [4] 61.1 µM
inactive: Potency [1] | Potency [5] | Potency [7]

CSc1ccc(Oc2ccc(S(N)(=O)=O)cc2CN(C)C)cc1C
active: Potency [2] 24.3 µM | Potency [3] 27.3 µM | Potency [4] 61.1 µM
inactive: Potency [1] | Potency [10] | Potency [6] | Potency [7]

Nc1ccc(Cl)cc1[N+](=O)[O-]
inactive: Potency [1] | Potency [2] | Potency [3] | Potency [4] | Potency [10] | Potency [6] | Potency [7] | Potency [8]

CC(C)(CCl)c1ccccc1
inactive: Potency [1] | Potency [2] | Potency [3] | Potency [4] | Potency [5] | Potency [7]

CCCC(=O)O[C@]1(C(=O)COC(=O)CC)CC[C@H]2[C@@H]3CCC4=CC(=O)CC[C@]4(C)[C@H]3[C@@H](O)C[C@@]21C
active: Potency [10] 0.0239 µM | Potency [6] 0.119 µM
inactive: Potency [1] | Potency [2] | Potency [3] | Potency [4] | Potency [9] | Potency [7] | Potency [8]
